# From PubChem BioAssay (NCATS)
# Results filed as inconclusive are left out. The source made the active and inactive calls. The call rests on the fitted dose curve; in most records, active means well fitted inhibition curve with a large enough effect; inconclusive means small, poorly fitted or top-dose-only effect; inactive means no such curve, though single readings can be large or run the other way.
# Experiment: qHTS for Inhibitors of the Aldehyde Dehydrogenase Family (ALDH1A2, ALDH1A3, ALDH2, ALDH3A1) (AID 2061307); further: nearly all actives have a fitted effect of over 50% in size; on Potency: test system not described further here
# Conditions: ALDH inhibition qHTS; series mostly up to 50.3 µM; activity change, negative = inhibition: at the top concentration
# On the % scale 0 is the no-effect control and ±100 the full control effect; potency means the concentration at half of the fitted maximal effect.
Structure (SMILES),"activity change, negative = inhibition",Potency
Nc1ccccc1C(=O)NCc1ccco1,-40.6% (inactive),–
O=C(NCc1ccc2c(c1)OCO2)c1csc(N2CCN(c3ccc(F)cc3)CC2)n1,–,0.708 µM (active)
CCOC(=O)Cn1c(=O)oc2cc(S(=O)(=O)N3CCN(c4ccc(Cl)cc4)CC3)ccc21,-11.2% (inactive),–
Cc1cc(N(C)S(=O)(=O)c2ccc(NC(=O)Cc3ccc(Cl)c(Cl)c3)cc2)no1,–,25.2 µM (active)
Cc1ccc(NS(=O)(=O)c2cc3c(cc2-c2ccco2)NC(=O)CO3)cc1C,-1.43% (inactive),–
CC(=O)Nc1sc2c(c1-c1ccc(N3CCN(C)CC3)cc1)CCNC2,3.08% (inactive),–
CC(C)(O)c1ccccc1CC[C@H](SCC1(CC(=O)O)CC1)c1cccc(/C=C/c2ccc3ccc(Cl)cc3n2)c1,–,10.1 µM (active)
O=C(NCC(=O)N1CCC(c2ccccc2)CC1)c1cccc(-c2ccc(C(F)(F)F)cc2)c1,-1.92% (inactive),–
CC(=O)Nc1sc2c(c1-c1ccc(N(C)C)cc1)CCNC2,–,14.2 µM (active)
CC(=O)c1ccc(NC(=O)c2cc(S(=O)(=O)N3CCOCC3)ccc2C)cc1,0% (inactive),–
Cc1cccc(NC(=O)N2CC(Oc3ccc(-c4nc(C)no4)cc3)C2)c1,–,3.24 µM (active)
CCOC(=O)c1ccc(-c2ccc3ncnc(NCc4ccc(C)o4)c3c2)o1,-5.28% (inactive),–
COC(=O)c1ccnc(NCc2ccc(O)c3ncccc23)c1,–,11.3 µM (active)
CNc1sc(-c2cccc3ccccc23)nc1C#N,-0.559% (inactive),–
O=C(Nc1cccc(Br)c1)c1cc(-c2ccc3c(c2)OCCO3)on1,-9.48% (inactive),–
COc1ccc(C2Nc3ccc(Cl)cc3C(=O)N2Cc2ccccc2)cc1COc1ccc(NC(C)=O)cc1 (stereo not drawn),–,3.57 µM (active)
C[C@@H](O)c1ccc(-c2ccc3ncnc(NCc4cccs4)c3c2)o1,-4.46% (inactive),–
C#CCOc1ccc(-c2no[n+]([O-])c2C#N)cc1,–,11.3 µM (active)
O=C(N/N=C/c1ccc(Sc2ccccn2)o1)c1ccccc1,–,5.65 µM (active)
CC(=O)Nc1sc2c(c1-c1ccco1)CCNC2,-16.2% (inactive),–
O=C1Cc2cc(S(=O)(=O)N3CCN(c4ccc([N+](=O)[O-])cc4)CC3)ccc2N1,-29.3% (inactive),–
Cc1nnc2ccc(N3CCC(NC(=O)c4cccc(C(F)(F)F)c4)CC3)nn12,4.29% (inactive),–
O=C(Nc1cccc(Cc2ccccc2)c1)c1ccc(-c2cccc([N+](=O)[O-])c2)o1,–,25.2 µM (active)
